Reference: publication PMC6925144, “A prospective compound screening contest identified broader inhibitors for Sirtuin 1” (Scientific Reports, 2019)
In all, about 3,200 compounds were measured (“TSA(with NAD+) / Primary screening (TSA) / delta Tm (K)”: median about -0.04, highest 2% from about 0.37 on). What follows is part of a selection rich in the highest values, with near analogues and random picks from the rest.

What follows are compounds tested against NAD-dependent deacetylase Sirtuin 1 (human, UniProt Q96EB6) (assay: primary screen, delta tm). Conditions: 10 µM.
Set-up: single well (n = 1, as 'the same TSA')
Procedure: A total of 3,192 compounds extracted from the proposed lists were first screened by thermal shift assay (TSA), which determined a melting temperature shift (ΔTm) of Sirtuin 1 upon the addition of a test compound at a concentration of 10 µM (n = 1) with primary hit criteria of ΔTm > 0.45 K or ΔTm < −1.5 K. Primary hits (48 compounds) were retested in the same assay at three concentrations (5, 10, 20 µM, n = 4) for hit confirmation and for dose-dependency check. Secondary hits (41 compounds) were checked their selectivity for Sirtuin 1 based on counterscreening on unrelated protein targets (bovine carbonic anhydrase (CA) and recombinant SH2 domain of hABL1 kinase (ABL1)) at three different concentrations (5, 10, 20 µM, n = 4), which yielded 38 hit compounds, hereafter referred to as TSA hits. The TSA screening above was conducted in the absence of NAD+. As noted, the structure of Sirtuin 1 is different in the presence of NAD+ and substrate. The chemical profile of TSA hits found from the different conditions could be different. […] As a result, 39 TSA hits were found.

Sequence of NAD-dependent deacetylase Sirtuin 1 (Q96EB6 2-747 limits assumed): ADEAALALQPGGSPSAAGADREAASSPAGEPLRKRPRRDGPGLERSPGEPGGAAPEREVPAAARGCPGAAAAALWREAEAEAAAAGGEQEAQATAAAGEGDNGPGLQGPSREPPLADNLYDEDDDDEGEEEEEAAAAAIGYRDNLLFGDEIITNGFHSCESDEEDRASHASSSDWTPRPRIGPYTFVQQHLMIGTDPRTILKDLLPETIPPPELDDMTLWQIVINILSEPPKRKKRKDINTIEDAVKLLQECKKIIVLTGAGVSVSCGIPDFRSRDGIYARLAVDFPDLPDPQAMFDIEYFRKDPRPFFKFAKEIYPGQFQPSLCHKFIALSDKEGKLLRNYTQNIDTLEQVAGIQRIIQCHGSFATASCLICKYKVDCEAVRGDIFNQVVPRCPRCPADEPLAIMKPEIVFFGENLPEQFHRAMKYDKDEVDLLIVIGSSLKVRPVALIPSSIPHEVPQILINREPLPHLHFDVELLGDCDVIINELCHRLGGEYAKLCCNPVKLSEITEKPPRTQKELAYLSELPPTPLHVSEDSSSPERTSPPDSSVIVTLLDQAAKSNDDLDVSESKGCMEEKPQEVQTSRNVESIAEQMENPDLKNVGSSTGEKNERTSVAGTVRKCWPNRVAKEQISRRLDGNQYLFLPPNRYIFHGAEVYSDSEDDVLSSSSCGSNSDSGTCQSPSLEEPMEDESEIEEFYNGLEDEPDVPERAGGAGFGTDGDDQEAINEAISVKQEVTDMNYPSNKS

Compound	TSA(with NAD+) / Primary screening (TSA) / delta Tm (K)
Cn1c(=O)c2ccccc2n2c(COC(=O)Cn3nc(-c4ccc(F)cc4)oc3=O)nnc12	-0.03
NC(=O)C1CCN(c2ncnc3sc4c(c23)CCCC4)CC1	0.32
c1ccc(-c2[nH]c3ccccc3c2-c2ccccc2)cc1	0.39
COc1ccc(NC(=O)c2ccc(NC(=O)COC(=O)C34CC5CC(CC(Br)(C5)C3)C4)cc2)cc1	0.73
CC(C(=O)NC(c1ccccc1)C1CC1)n1cnc2ccccc21 (stereo not drawn)	0.05
Cc1sc2nc(-c3cccnc3)nc(N3CCC(C(N)=O)CC3)c2c1C	-0.01
OC(CNc1ncccn1)c1ccc(Cl)cc1 (stereo not drawn)	-0.04
Cn1c(-c2ccccc2)c(C=O)c2ccccc21	-0.32
Cc1ccc(C(C)(C)C)cc1S(=O)(=O)Nc1cccc(C(=O)NNC(=O)c2cccc(S(=O)(=O)Nc3cccc(C(F)(F)F)c3)c2)c1	0.65
Cc1sc2nc(CSc3ccccc3)nc(N3CCCC(C(N)=O)C3)c2c1C (stereo not drawn)	-0.18
COc1ccccc1NC(=O)c1ccc(NC(=O)COC(=O)C23CC4CC(CC(C4)C2)C3)cc1	0.39
O=C1NC(=S)N/C1=C\c1ccccc1OCc1ccc(C(=O)O)cc1	0.23
CN(C)c1ccc(S(N)(=O)=O)cc1N	-0.04
O=S(=O)(c1ccc(C(F)(F)F)cc1)N1CCNCC1	0.03
COc1ccc(N2C(=O)/C(=C/NNC(=O)C34CC5CC(CC(C5)C3)C4)c3ccccc3C2=O)cc1	0.18
O=C1NC(=S)NC(=O)C1=Cc1cc2ccccc2[nH]c1=O	-0.09
COC(=O)c1ccccc1Nc1ccnc(Cl)n1	-0.11
O=C(Nc1cccc(S(=O)(=O)N2CCOCC2)c1)c1cn(-c2ccccc2)nc1-c1ccccc1	0.12
C/C(=N/N)c1ccc2c(c1)-c1ccccc1C2	-0.14
Cc1nc(N2CCN(c3ncccc3C(N)=O)CC2)c2c3c(sc2n1)CCC3	0.02
O=C1COc2cc(C(=O)Nc3ccc4c(c3)-c3ccccc3C4)ccc2N1	0.11
Cc1csc2c(N3CC4CCCN4CC3C)ncnc12 (stereo not drawn)	-0.19

Compound	TSA(with NAD+) / Primary screening (TSA) / delta Tm (K)
COc1ccc(CCn2c(C)cc(C(=O)COC(=O)C34CC5CC(CC(O)(C5)C3)C4)c2C)cc1	-0.19
O=C(COC(=O)c1cccc(S(=O)(=O)NCc2ccccc2)c1)NC12CC3CC(CC(C3)C1)C2	-0.25
COc1cc(/C=N/NC(=O)c2cc3c(s2)CCCC3)ccc1OS(=O)(=O)c1cc(C)ccc1C	0.09
COc1ccnc(N2CCN(C(=O)c3ccc(C(N)=O)s3)CC2)n1	-0.13
COc1cccc(-c2nc(CSc3nnc(-c4ccco4)n3Cc3ccccc3)cs2)c1	-0.16
NCCCC(N)C(=O)O (stereo not drawn)	-0.08
CCC(=O)c1ccc(OCC(=O)NNC(=O)c2cc(C)oc2C)cc1	-0.03
COC(=O)c1cc(NC(=O)CN2C(=O)NC(C)(c3ccc4ccccc4c3)C2=O)cc(C(=O)OC)c1 (stereo not drawn)	0.19
O=c1c2ccccc2ncn1CC(O)c1cccc(F)c1 (stereo not drawn)	-0.19
Cc1ccc2nc(-c3ccccc3)c(N)n2c1	0.38
CC(=C/c1ccccc1)/C=N/NC(=O)c1cc(-c2ccc(C)cc2)n[nH]1	1.11
CC(OC(=O)Cc1c[nH]c2ccccc12)C(=O)Nc1ccc(C(N)=O)cc1 (stereo not drawn)	0.12
COC(=O)/C=C1/NC(=O)CS1	-0.13
CCCCOc1cc(C2NC(N)=Nc3nc4ccccc4n32)ccc1OC (stereo not drawn)	-0.22
CC(NS(=O)(=O)c1cccc(C(=O)OCC(=O)Nc2sccc2C#N)c1)C12CC3CC(CC(C3)C1)C2 (stereo not drawn)	0.37
Cc1nn2cccnc2c1C(=O)NCc1ccc(-c2nnn[nH]2)cc1	-0.06
Cc1ccccc1-c1nnn(Cc2cc(=O)oc3c(C)c(C)ccc23)n1	-0.18
O=C(O)CCCc1ccc2c(c1)-c1ccccc1C2	0.06
COc1ccnc(C(=O)NCC(C)(C)N2CCC(N(C)C)CC2)c1	-0.14
O=C(Nc1ccc2c3c(cccc13)CC2)N1CCC(n2cncn2)CC1	-0.08
CN(c1ccccc1)S(=O)(=O)c1cccc(C(=O)NCCc2c[nH]c3ccccc23)c1	0.17
Cc1ccc(NC(=O)c2cccc(S(=O)(=O)N(C)c3ccc(C)cc3)c2)cc1	0.29

Compound	TSA(with NAD+) / Primary screening (TSA) / delta Tm (K)
NC1=C(c2nc3ccccc3[nH]2)C(=O)CN1c1ccc(CC(=O)O)cc1	-0.03
O=C(C1=C(O)C(=O)N(CCCN2CCOCC2)C1c1cccc([N+](=O)[O-])c1)c1ccc(F)cc1 (stereo not drawn)	0.06
Cc1ccc(N(C)S(=O)(=O)c2cccc(C(=O)Nc3ccccc3Cl)c2)cc1	-0.13
C=CCOc1ccc(C(=O)C2=C(O)C(=O)N(CCN3CCOCC3)C2c2ccco2)cc1 (stereo not drawn)	-0.01
O=C1/C(=C/c2cnn(-c3ccccc3)c2)Oc2cc(O)ccc21	0.99
Cc1ccc(N(C)S(=O)(=O)c2cccc(C(=O)Nc3nc4ccccc4[nH]3)c2)cc1	-0.06
Cc1oc2nc[nH]c(=O)c2c1C(=O)OC(C)C(=O)N1CCOCC1 (stereo not drawn)	-0.06
Cc1cc(NN)n2nc(C(F)(F)F)c(-c3ccc(Cl)cc3)c2n1	0.37
Cc1ccc(C23CC4CC(CC(C(=O)OCC(=O)Nc5ccc(S(N)(=O)=O)cc5)(C4)C2)C3)cc1	0.29
CN(c1ccccc1)S(=O)(=O)c1cccc(NC(=O)CCc2c[nH]c3ccccc23)c1	0.32
Cc1ccc(-c2nn(-c3ccccc3)cc2C=C2C(=O)NC(=O)NC2=O)o1	-0.59
COc1ccc(CNCc2c[nH]nc2-c2ccc(C)cc2)cc1OC	-0.13
CCOc1cc(/C=N/NC(=O)c2cc3c(s2)CCCC3)ccc1OCC(=O)Nc1cccc(C(F)(F)F)c1	1.05
CN(c1ccccc1)S(=O)(=O)c1cccc(C(=O)Nc2ccccc2-c2nc3ccccc3[nH]2)c1	0.38
COc1ccc(/C=C2/Oc3cc(O)ccc3C2=O)c(OC)c1	0.12
O=C(COC(=O)c1ccc2c(c1)S(=O)(=O)c1ccccc1C2=O)Nc1ncc(Cl)cc1Cl	0.15
NC(=O)NCCCCC(=O)Nc1cccc(C(F)(F)F)c1	0.08
O=C(CN1CCCCCCC1=O)NCCc1nc2ccccc2[nH]1	-0.22
CC(OC(=O)c1cc2c(s1)CCCC2)C(=O)Nc1ccc(C(N)=O)cc1 (stereo not drawn)	0.01
O=C1NC(=O)c2ccccc2/C1=C\NNC(=O)C12CC3CC(CC(C3)C1)C2	0.48
Cc1nc(COc2ccc(C(=O)Nc3ccc(S(=O)(=O)Nc4cccc(F)c4)cc3)cc2)cs1	-0.14
CC1CN(C(=O)/C=C/c2ccc(C(=O)O)cc2)CC(C)(C)O1 (stereo not drawn)	-0.13

Compound	TSA(with NAD+) / Primary screening (TSA) / delta Tm (K)
CS(=O)(=O)c1ccc(NCCNC(=O)C23CC4CC(C2)CC(c2ccccc2)(C4)C3)c([N+](=O)[O-])c1	0.18
COc1ccc(-c2cc(NC(=O)Cc3n[nH]c(=O)c4ccccc34)ccc2OC(F)F)cc1	0.07
Cc1ccc(N(C)S(=O)(=O)c2cccc(C(=O)Nc3ccccc3C(F)(F)F)c2)cc1	-0.09
O=C(Nc1cccc(C(F)(F)F)c1)c1cccc(NC(=O)c2cc3c(cc2[N+](=O)[O-])OCCO3)c1	0.38
CN(Cc1nc(-c2cccnc2)no1)Cc1c[nH]nc1-c1cccnc1	-0.01
Cc1ccc([N+](=O)[O-])cc1S(=O)(=O)Nc1ccc(C(=O)OC(C)C(=O)NC23CC4CC(CC(C4)C2)C3)cc1 (stereo not drawn)	0.76
O=C1NC(=O)C(=Cc2cn(-c3ccccc3)nc2-c2cc3ccccc3o2)C(=O)N1	-0.11
O=C(CCc1c[nH]c2ccccc12)NCCc1ccco1	-0.11
CC(C)C(NC(=O)CCCn1c(=O)oc2cc([N+](=O)[O-])ccc21)c1nnc2ccccn12 (stereo not drawn)	-0.11
N#CCCC(C#N)CN1CCC(CCc2ccc(O)cc2)CC1 (stereo not drawn)	-0.14
NC(=O)C1CCN(c2nc(-c3cccnc3)nc3sc4c(c23)CCCC4)CC1	0.48
O=C(CN1CCCC2(CC=CCC2)C1)N1CCc2[nH]c3ccccc3c2C1 (stereo not drawn)	0.06
NC(=O)CCN(Cc1ccccc1)C(=O)COC(=O)C12CC3CC(C1)CC(c1ccccc1)(C3)C2	-0.03
O=C(CCc1c[nH]c2ccccc12)Nc1nnc(-c2ccccc2)o1	0.39
CSc1cccc(NC(=O)c2cccc(S(=O)(=O)N(C)c3ccc(C)cc3)c2)c1	0.19
Cc1noc(C(C)N2CCN(Cc3cccc(C(N)=O)c3)CC2)n1 (stereo not drawn)	-0.03
NC(=O)C1CCN(c2ncnc3sc4c(c23)CCCCC4)CC1	0.26
COCCCn1ccc(Nc2nc(C)nc3[nH]ccc23)n1	-0.03
Cc1cnc(N2CCC(Oc3ccnc(C(N)=O)c3)CC2)s1	-0.16
Cc1cc(C=C2C(=O)NC(=S)NC2=O)c(C)n1-c1cccc(C(F)(F)F)c1	-0.73
O=C1/C(=C/c2ccc(OC(F)F)cc2OC(F)F)Oc2cc(O)ccc21	0.37
